Inhibition data for 22 compounds are collected here from PubChem BioAssay AID800 (PCMD, 2007).

The structures appear in SMILES notation. The campaign covered roughly 220,000 compounds. About 650 (0.3%) were called active. Shown is part of a subset that was picked to be rich in actives. A number with no mark means an inactive call. Cut-off read from the data, not from the text of the source: active = inhibition above about 40%; inactive = the rest.

Chain of Coagulation factor XII (Homo sapiens) (P00748 20-372 limits assumed): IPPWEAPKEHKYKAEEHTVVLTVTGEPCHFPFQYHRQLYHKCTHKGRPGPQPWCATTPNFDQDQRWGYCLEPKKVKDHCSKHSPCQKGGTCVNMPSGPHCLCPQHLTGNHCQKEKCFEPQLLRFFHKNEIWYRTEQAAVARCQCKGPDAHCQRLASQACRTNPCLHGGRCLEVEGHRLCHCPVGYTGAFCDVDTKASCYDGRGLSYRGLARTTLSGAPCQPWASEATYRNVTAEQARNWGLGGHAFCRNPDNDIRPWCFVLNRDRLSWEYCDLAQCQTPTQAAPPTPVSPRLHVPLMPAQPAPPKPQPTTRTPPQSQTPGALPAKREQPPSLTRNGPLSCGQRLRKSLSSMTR
Chain of Coagulation factor XII (Homo sapiens) (P00748 373-615 limits assumed): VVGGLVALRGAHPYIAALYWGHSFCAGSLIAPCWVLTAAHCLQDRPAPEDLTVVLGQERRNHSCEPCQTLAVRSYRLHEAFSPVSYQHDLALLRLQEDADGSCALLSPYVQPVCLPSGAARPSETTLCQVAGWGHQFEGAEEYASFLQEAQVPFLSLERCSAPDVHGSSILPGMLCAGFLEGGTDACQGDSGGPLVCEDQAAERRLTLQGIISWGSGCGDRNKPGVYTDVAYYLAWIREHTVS

The test has as its target Coagulation factor XII (Homo sapiens) (UniProt P00748). Kind of test: human FXIIa protease inhibitors, primary screen, biochemical, 1536-well (AID 800).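 Note: 0% = enzyme with no compound and 100% = blank without enzyme.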 The conditions noted are these: purified FXIIa, Boc-QGR-AMC fluorogenic substrate, 2 h; at 5 µM; stronger effect = higher value.
For `Oc1[nH]c2ccc(Br)cc2c1N=Nc1nn[nH]n1`, the inhibition (as a rule, the drop in the measured response relative to a control, in per cent) is 12.3%.
As for `Cc1ccc(Nc2c3c(nc4ccccc24)CCC3)cc1`, the figure is 9.63%; as for `Cc1ccc(-n2ncc3c2ncn2nc(-c4ccco4)nc32)c(C)c1`, 14.2%.
On to `O=C(NN1C(=O)C2CCCCC2C1=O)c1ccco1` (configuration not stated), for which the inhibition was 5.14%.
The same measure for `CC(NC(=S)Nc1ccc(OC(F)F)cc1)c1ccc(F)cc1` (configuration not stated): 10.5%.
Take `CCN(CC(=O)Nc1ccc(S(=O)(=O)N2CCCC2)cc1)CC(=O)Nc1cccc(OC)c1`: the inhibition is 3.63%.
As for `CCOC(=O)c1c(C)oc(C)c(C(=O)OCC)c1=O`, the figure is 8.51%.
`Cc1cc(NC(=O)c2cccc(N3C(=O)CCC3=O)c2)no1`: the inhibition was 16.7%.
For `Cc1cc(C)c(NC(=O)CN2C(=O)NC(Cc3ccccc3)C2=O)c(C)c1` (configuration not stated), the inhibition was 0.73%.
The same measure for `COc1ccc(CCNC(=O)CCn2c(=O)c3ccccc3n(CC(=O)NCC3CCCO3)c2=O)cc1OC` (configuration not stated): 40% (active); for `CCc1ccc[n+](-c2nc([O-])sc2C=O)c1`: 9.94%.
The same measure for `O=[N+]([O-])c1ccc2nc(-c3ccccn3)[nH]c2c1`: 5.76%; for `Cc1nc(Cl)c(C#N)c2c1CCCC2`: 2.37%; for `CC(C)(C)C(=O)NNC(=O)c1ccc(Oc2cc(Cl)cc(Cl)c2)o1`: 8.39%.
With `S=c1[nH]c2ccccc2c2ccccc12`, the inhibition was 2.88%.
Regarding `c1ccc(-c2cc(N3CCCCC3)c3ccccc3n2)cc1`, the inhibition was 16%.
The same measure for `CCc1nnc(NC(=O)CCC(=O)O)s1`: 13.2%.
Turning to `C/C=C(/C)C(=O)O[C@@H]1c2cc3c(c4c2[C@@]2(CO4)C(=O)C(OC)=C(OC)C=C2C[C@@H](C)[C@H]1C)OCO3`, the inhibition is 12.9%.
Consider `COc1ccc(OCC(=O)N2CCN(C(=O)c3cccs3)CC2)cc1`, for which the inhibition was 0.82%.
The same measure for `COc1ccccc1-c1c(C#N)c(N)nc2c1CCC2`: -2.02%; for `CC1Cc2ccccc2N1S(=O)(=O)c1ccc(Cl)nc1` (configuration not stated): 1.69%.
The same measure for `N#Cc1c(NCCO)ccc([N+](=O)[O-])c1NCCO`: 12.3%.
